One assay concerns TTR (gene 7276). Description: CCTE_GLTED_hTTR_0.125uM: CCTE's human Transthyretin (hTTR) Inhibition Assay, with 0.125uM TTR, Great Lakes Toxicology and Ecology Division (GLTED) Lab (AID 2284431).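 Further: hits lower the fluorescence signal relative to DMSO baseline.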 The procedure, abridged: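 Cell-free displacement of ANSA probe from 0.125uM TTR after 2 h incubation with chemical. Fluorescence read at 380 nm excitation/475 nm emission; loss of signal relative to DMSO indicates T4-site displacement.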

Assay [1] can be described thus: CCTE_Padilla_ZF_Score.General: CCTE's 144 Hour Post-fertilization zebrafish Assay Score for General Malformation, Padilla Lab (AID 2284411). In outline:
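Wild-type zebrafish embryos were plated singly at 6-8 hpf in 10% Hanks' and exposed in sealed wells at 26C until rinsed on 5 dpf. At 6 dpf two blinded assessors scored mortality, hatching and malformations by stereomicroscopy; gain-of-signal versus DMSO.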

Assay [2] can be described thus: CCTE_Padilla_ZF_Score.Tail: CCTE's 144 Hour Post-fertilization zebrafish Assay Score for Tail Malformation, Padilla Lab (AID 2284414). The procedure, abridged:
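Wild-type zebrafish embryos, one per well in 200 uL 10% Hanks', dosed at 6-8 hpf, sealed, and kept at 26 C on a 14:10 h light cycle. Chemical was rinsed out at 5 dpf. Blinded brightfield scoring of tail defects followed at 6 dpf.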

Assay [3] in a line: CCTE_Padilla_ZF_Score.Blood_pooling: CCTE's 144 Hour Post-fertilization zebrafish Assay Score for Blood Pooling, Padilla Lab (AID 2284415). In outline:
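Wild-type outbred zebrafish embryos, one per well in 10% Hanks', exposed from 6–8 hpf in sealed plates at 26C on 14:10 h light:dark, rinsed at 5 dpf. Blinded stereomicroscope scoring of blood pooling at 6 dpf; gain-of-signal versus DMSO.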

Assay [4] in a line: CCTE_Padilla_ZF_Score.Any: CCTE's 144 Hour Post-fertilization zebrafish Assay Score for Any Mortality or Malformation, Padilla Lab (AID 2284416). In outline:
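Wild-type zebrafish embryos with chorions, one per well in 10% Hanks' from 6–8 hpf, dosed in sealed plates at 26 C, 14:10 h light:dark; rinsed at 5 dpf; blinded scoring at 6 dpf for death or malformation, versus DMSO.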

For assay [5], the system named is SRY-box transcription factor 17 (SOX17) Protein Expression, Deisenroth Lab, SOX17 (gene 64321). Description: CCTE_Deisenroth_DEVTOX-GLR_Endo_SOX17: CCTE's DevTox GLR-Endo Assay Evaluation of SRY-box transcription factor 17 (SOX17) Protein Expression, Deisenroth Lab (AID 2284413). The procedure, abridged:
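RUES2-GLR human pluripotent cells were differentiated toward endoderm for 48 h and received two compound doses 24 h apart (1 nM - 200 uM, 10 points). High-content imaging of fixed cells gave the percent SOX17+ cells per cell count, expressed as percent change versus 0.2% DMSO.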

The subject of assay [6] is Brachyury (BRA) Protein Expression, TBXT (gene 6862). Kind of assay: CCTE_Deisenroth_DEVTOX-GLR_Endo_BRA: CCTE's DevTox GLR-Endo Assay Evaluation of Brachyury (BRA) Protein Expression, Deisenroth Lab (AID 2284417). The procedure, abridged: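 Endpoint is the fraction of BRA reporter-positive cells over total nuclei, corrected by subtracting the 0.2% DMSO value. Chemicals (1 nM - 200 uM, 10 points) were dosed twice during 48 h differentiation of RUES2-GLR cells, read by imaging.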

The nature of assay [7]: CCTE_Deisenroth_DEVTOX-GLR_Endo_CellCount: Viability Assessment in CCTE's DevTox GLR-Endo Assay, Deisenroth Lab (AID 2284420). The procedure, abridged: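 RUES2-GLR pluripotent cells seeded 24 h, then differentiated 48 h in defined media with two chemical exposures 24 h apart. Nuclei counted by high-content imaging; 10-point 1 nM–200 uM series; percent change versus 0.2% DMSO.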

Assay [8] deals with SRY-box transcription factor 17 (SOX17) Protein Expression, Deisenroth Lab, SOX17 (gene 64321). Kind of assay: CCTE_Deisenroth_DEVTOX-GLR_Pluri_SOX17: CCTE's DevTox GLR-Pluri Assay Evaluation of SRY-box transcription factor 17 (SOX17) Protein Expression, Deisenroth Lab (AID 2284427; active means hit-call score of the fitted dose curve at least 0.9, where 1 is the maximum). The procedure, abridged:
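RUES2-GLR pluripotent cells were induced toward endoderm over 48 h and received two compound doses 24 h apart, in a 10-point series from 1 nM to 200 uM. The percentage of SOX17+ cells among total cells was measured by high-content imaging and reported minus the 0.2% DMSO control.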

Assay [9] deals with SRY-box transcription factor 2 (SOX2) Protein Expression, Deisenroth Lab, SOX2 (gene 6657). Kind of assay: CCTE_Deisenroth_DEVTOX-GLR_Pluri_SOX2: CCTE's DevTox GLR-Pluri Assay Evaluation of SRY-box transcription factor 2 (SOX2) Protein Expression, Deisenroth Lab (AID 2284428). In outline:
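RUES2-GLR human pluripotent cells, two exposures 24 h apart over 48 h differentiation; 10-point series 1 nM - 200 uM. High-content imaging gives SOX2+ cells divided by cell count, reported as percent change versus 0.2% DMSO.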

Assay [10] deals with Brachyury (BRA) Protein Expression, Deisenroth Lab, TBXT (gene 6862). Description: CCTE_Deisenroth_DEVTOX-GLR_Pluri_BRA: CCTE's DevTox GLR-Pluri Assay Evaluation of Brachyury (BRA) Protein Expression, Deisenroth Lab (AID 2284429; active means hit-call score of the fitted dose curve at least 0.9, where 1 is the maximum). The procedure, abridged: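 RUES2-GLR human pluripotent cells differentiated 48 hours with two chemical exposures 24 hours apart, 10-point series 1 nM–200 uM. Fixed, nuclear-stained, imaged; endpoint is percent BRA+ cells minus 0.2% DMSO control.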

Assay [11] is described as follows: CCTE_Deisenroth_DEVTOX-GLR_Pluri_CellCount: Viability Assessment in CCTE's DevTox GLR-Pluri Assay Evaluation of Total Cell Counts, Deisenroth Lab (AID 2284430). In outline: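 RUES2-GLR human pluripotent cells, seeded 24 h, then differentiated 48 h with two chemical exposures 24 h apart; 10-point series 1 nM - 200 uM. Fixed, nuclear-stained, imaged (5 fields/well); nuclei count as % change vs 0.2% DMSO.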

Assay [12] deals with SRY-box transcription factor 2 (SOX2) Protein Expression, Deisenroth Lab, SOX2 (gene 6657). Description: CCTE_Deisenroth_DEVTOX-GLR_Endo_SOX2: CCTE's DevTox GLR-Endo Assay Evaluation of SRY-box transcription factor 2 (SOX2) Protein Expression, Deisenroth Lab (AID 2284412; active means hit-call score of the fitted dose curve at least 0.9, where 1 is the maximum). In outline:
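RUES2-GLR human pluripotent cells were seeded 24 h, then differentiated 48 h with two chemical exposures 24 h apart. Cells were fixed, nuclei stained and imaged by high-content microscopy. Endpoint is %SOX2+ cells over cell count, minus 0.2% DMSO control; 10-point series 1 nM–200 uM.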

Results filed as inconclusive are left out. Active and inactive are the calls of the source. How the source made its calls, unless noted: active means hit-call score of the fitted dose curve at least 0.9, where 1 is the maximum; inactive means score below 0.9.

What is called AC50 is the concentration at which the activity in the assay is half-maximal. On to `CCCCCCCCCC=CCC1CC(=O)OC1=O` (configuration not stated), for which the AC50 with TTR (gene 7276) is 7.87 µM (active).
Take `O=C(OC(=O)C(F)(F)C(F)(F)F)C(F)(F)C(F)(F)F`: the result in assay [1], in assay [2], in assay [3] and in assay [4] was inactive.
On to `CN(Cc1cnc2nc(N)nc(N)c2n1)c1ccc(C(=O)N[C@@H](CCC(=O)O)C(=O)O)cc1`, for which the AC50 is 0.319 µM (active) in [5], 0.329 µM (active) in assay [6], 0.361 µM (active) in assay [7] and 0.0314 µM (active) in [9]. Further, the compound was called inactive in assay [8], in assay [10] and in assay [11].
Take `O=C1NS(=O)(=O)c2ccccc21`: the outcome in assay [5], in [6], in assay [7], in assay [8], in assay [9] and in assay [10] was inactive. Further, the compound was classed as inactive in assay [11].
In the case of `NC(C(F)(F)F)C(F)(F)F`, the compound was called inactive in assay [1], in assay [2], in assay [3] and in [4].
With `Cc1[nH]nc2c1N=C(c1ccccc1Cl)c1cc([N+](=O)[O-])ccc1N2`, in the assay on TTR (gene 7276), the AC50 was 0.771 µM (active).
Consider `CCCCc1oc2ccccc2c1C(=O)c1cc(I)c(OCCN(CC)CC)c(I)c1`, for which the AC50 was 31 µM (active) in [12]; 25.6 µM (active) in [5]; 14.2 µM (active) in assay [6]; 18.2 µM (active) in assay [7]; 21.4 µM (active) in assay [8]; 10.4 µM (active) in assay [9]. Besides, the AC50 in assay [10] is 6.42 µM (active); in assay [11], 10.6 µM (active).
Regarding `CCC(C)c1ccccc1O` (configuration not stated), the AC50 in the assay on TTR (gene 7276) is 22.4 µM (active).
`CCCCCCCCCCCC(=O)O`: in the assay on TTR (gene 7276), the AC50 is 3.05 µM (active).
Take `O=C(O)CCC(F)(F)C(F)(F)C(F)(F)C(F)(F)C(F)(F)C(F)(F)F`: the compound was classed as inactive in assay [1], in [2] and in assay [3]. Besides, the AC50 in [4] was 13.8 µM (active).
On to `CCCCc1ccc2ccccc2c1S(=O)(=O)O`, for which the half-maximal activity concentration (AC50) in the assay on TTR (gene 7276) was 0.712 µM (active).
As for `FCOC(C(F)(F)F)C(F)(F)F`, the result in [1], in [2], in [3] and in [4] was inactive.
`CN(C)CCOC(c1ccccc1)c1ccccc1`: the AC50 in assay [12] was 2.01 µM (active); in assay [5] it was 54.7 µM (active); in [6], 46.8 µM (active); in [7], 61.7 µM (active); in assay [8], 36.2 µM (active); in assay [9], 83.2 µM (active). Further, the AC50 in assay [10] was 19.8 µM (active). Moreover, the compound was called inactive in assay [11].
In the case of `FC(OC(F)(F)C(F)(F)C(F)(F)F)C(F)(F)F` (configuration not stated), the outcome in assay [1], in assay [2], in assay [3] and in [4] was inactive.
With `CC(=O)Nc1ccc(O)cc1`, the outcome in assay [5], in assay [6], in assay [7], in assay [8], in assay [9] and in assay [10] was inactive. Further, the compound was called inactive in assay [11].
With `CCCCCCc1ccc(N)cc1`, in the assay with TTR (gene 7276), the AC50 is 9.58 µM (active).
On to `O=C(c1ccccc1)c1ccccc1`, for which the AC50 in the assay on TTR (gene 7276) is 21.3 µM (active).
Consider `FC(F)(F)N1C(F)(F)C(F)(F)OC(F)(F)C1(F)F`, for which the compound was called inactive in [1], in [2], in [3] and in assay [4].
Regarding `O=C(CC(=O)C(F)(F)C(F)(F)C(F)(F)F)c1cccs1`, the compound was classed as inactive in assay [1], in assay [2] and in assay [3]. In addition, in assay [4], the AC50 is 3.55 µM (active).

These data come from PubChem BioAssay (EPA / NIEHS).
